# Test results taken from ChEMBL document CHEMBL1961873, “Compounds: GSK PKIS; Assays: Nanosyn kinase panel” (2012).
# Legend:
# [1] = molecular target: T1, Serine/threonine-protein kinase D2 (Homo sapiens) (UniProt Q9BZL6); conditions: at 1 µM;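 note: mean value of PRKD2 inhibition, from the GSK PKIS screening panel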
# T1 sequence (whole entry): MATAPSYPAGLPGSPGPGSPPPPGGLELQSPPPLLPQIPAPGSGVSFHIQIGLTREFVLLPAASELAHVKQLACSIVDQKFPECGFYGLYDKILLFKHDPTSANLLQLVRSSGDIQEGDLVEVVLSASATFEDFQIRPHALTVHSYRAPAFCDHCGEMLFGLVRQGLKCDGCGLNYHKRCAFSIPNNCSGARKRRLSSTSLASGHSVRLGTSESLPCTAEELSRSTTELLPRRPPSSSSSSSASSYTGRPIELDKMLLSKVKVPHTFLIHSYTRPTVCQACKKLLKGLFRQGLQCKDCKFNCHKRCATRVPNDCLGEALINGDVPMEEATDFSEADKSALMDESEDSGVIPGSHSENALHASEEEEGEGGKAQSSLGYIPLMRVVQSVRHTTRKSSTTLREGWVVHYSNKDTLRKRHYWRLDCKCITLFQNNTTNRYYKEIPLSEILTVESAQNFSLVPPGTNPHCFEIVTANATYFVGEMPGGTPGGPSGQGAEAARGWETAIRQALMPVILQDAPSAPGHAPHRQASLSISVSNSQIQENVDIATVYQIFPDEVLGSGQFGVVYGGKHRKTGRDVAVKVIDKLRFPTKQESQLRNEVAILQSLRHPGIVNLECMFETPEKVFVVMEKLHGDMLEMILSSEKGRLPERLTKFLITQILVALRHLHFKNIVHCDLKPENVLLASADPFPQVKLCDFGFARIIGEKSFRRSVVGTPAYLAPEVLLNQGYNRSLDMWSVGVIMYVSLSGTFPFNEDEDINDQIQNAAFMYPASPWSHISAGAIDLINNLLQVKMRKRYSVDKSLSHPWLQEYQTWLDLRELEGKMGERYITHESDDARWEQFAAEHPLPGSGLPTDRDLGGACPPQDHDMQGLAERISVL
# [2] = molecular target: T2, Serine/threonine-protein kinase D3 (Homo sapiens) (UniProt O94806); conditions: at 0.1 µM
# T2 sequence (whole entry): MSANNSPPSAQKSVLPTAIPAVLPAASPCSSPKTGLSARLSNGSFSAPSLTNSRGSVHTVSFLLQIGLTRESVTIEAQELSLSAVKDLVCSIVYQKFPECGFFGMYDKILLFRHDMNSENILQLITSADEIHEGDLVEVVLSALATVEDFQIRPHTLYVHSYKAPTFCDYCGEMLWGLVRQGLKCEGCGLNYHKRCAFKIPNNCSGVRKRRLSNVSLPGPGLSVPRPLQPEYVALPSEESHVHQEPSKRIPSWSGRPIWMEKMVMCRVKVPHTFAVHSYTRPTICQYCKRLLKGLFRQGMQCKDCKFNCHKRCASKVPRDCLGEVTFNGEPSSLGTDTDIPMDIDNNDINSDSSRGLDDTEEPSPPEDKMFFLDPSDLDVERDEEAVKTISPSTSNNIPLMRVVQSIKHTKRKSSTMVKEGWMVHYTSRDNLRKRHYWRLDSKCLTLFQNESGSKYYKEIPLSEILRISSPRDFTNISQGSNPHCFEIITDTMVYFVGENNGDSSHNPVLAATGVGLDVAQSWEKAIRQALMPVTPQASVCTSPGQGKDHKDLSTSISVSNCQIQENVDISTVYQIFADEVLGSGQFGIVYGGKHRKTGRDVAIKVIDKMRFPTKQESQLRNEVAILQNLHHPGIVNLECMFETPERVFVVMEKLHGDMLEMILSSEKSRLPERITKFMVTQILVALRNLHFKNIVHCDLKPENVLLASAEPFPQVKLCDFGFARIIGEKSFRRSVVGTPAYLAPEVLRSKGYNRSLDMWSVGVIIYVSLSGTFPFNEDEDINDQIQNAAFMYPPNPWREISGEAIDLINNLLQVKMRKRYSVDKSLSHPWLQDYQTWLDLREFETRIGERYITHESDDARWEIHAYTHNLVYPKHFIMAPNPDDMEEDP
# [3] = molecular target: T2, Serine/threonine-protein kinase D3 (Homo sapiens); conditions: at 1 µM
# [4] = molecular target: T3, cGMP-dependent protein kinase 1 (Homo sapiens) (UniProt Q13976); conditions: at 0.1 µM
# T3 sequence (whole entry): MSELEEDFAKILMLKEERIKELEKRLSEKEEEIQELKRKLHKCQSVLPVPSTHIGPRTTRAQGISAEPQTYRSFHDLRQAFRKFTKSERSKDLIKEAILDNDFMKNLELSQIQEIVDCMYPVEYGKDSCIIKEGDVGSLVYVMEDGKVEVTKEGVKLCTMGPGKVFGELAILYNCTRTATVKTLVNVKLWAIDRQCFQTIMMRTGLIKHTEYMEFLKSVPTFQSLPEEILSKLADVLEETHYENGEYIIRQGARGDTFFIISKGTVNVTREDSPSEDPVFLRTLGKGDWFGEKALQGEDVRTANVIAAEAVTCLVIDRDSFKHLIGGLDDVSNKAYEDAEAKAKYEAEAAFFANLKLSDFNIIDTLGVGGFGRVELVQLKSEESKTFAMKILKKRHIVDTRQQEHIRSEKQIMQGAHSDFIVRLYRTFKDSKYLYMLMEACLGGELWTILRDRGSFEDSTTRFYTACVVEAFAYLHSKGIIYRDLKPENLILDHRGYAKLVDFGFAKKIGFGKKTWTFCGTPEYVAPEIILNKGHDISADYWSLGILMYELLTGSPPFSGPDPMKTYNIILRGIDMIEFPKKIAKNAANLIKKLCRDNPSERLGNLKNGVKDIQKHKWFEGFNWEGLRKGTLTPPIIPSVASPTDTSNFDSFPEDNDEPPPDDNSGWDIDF
# [5] = molecular target: T3, cGMP-dependent protein kinase 1 (Homo sapiens); conditions: at 1 µM
# [6] = molecular target: T4, cGMP-dependent protein kinase 2 (Homo sapiens) (UniProt Q13237); conditions: at 0.1 µM
# T4 sequence (whole entry): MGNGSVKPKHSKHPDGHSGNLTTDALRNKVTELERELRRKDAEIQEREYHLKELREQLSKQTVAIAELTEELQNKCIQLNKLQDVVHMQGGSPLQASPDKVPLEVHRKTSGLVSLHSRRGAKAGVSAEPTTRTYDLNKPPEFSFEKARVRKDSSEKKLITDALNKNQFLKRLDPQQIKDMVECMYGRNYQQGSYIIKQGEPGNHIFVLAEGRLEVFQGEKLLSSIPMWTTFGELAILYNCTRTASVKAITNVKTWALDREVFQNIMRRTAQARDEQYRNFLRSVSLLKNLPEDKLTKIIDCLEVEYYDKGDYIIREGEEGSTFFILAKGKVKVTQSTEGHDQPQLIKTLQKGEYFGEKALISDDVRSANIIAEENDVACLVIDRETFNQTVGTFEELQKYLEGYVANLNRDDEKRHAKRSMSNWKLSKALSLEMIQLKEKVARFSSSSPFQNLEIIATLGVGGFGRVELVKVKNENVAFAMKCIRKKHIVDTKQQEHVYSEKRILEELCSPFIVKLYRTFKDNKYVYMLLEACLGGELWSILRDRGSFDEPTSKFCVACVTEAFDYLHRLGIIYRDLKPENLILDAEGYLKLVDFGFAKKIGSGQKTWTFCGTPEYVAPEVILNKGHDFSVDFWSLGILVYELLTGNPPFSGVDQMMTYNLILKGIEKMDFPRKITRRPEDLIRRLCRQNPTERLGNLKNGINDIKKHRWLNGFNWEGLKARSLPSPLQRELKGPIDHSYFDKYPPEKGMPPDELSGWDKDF
# [7] = molecular target: T4, cGMP-dependent protein kinase 2 (Homo sapiens); conditions: at 1 µM
# [8] = molecular target: T5, cAMP-dependent protein kinase catalytic subunit PRKX (Homo sapiens) (UniProt P51817); conditions: at 0.1 µM
# T5 sequence (whole entry): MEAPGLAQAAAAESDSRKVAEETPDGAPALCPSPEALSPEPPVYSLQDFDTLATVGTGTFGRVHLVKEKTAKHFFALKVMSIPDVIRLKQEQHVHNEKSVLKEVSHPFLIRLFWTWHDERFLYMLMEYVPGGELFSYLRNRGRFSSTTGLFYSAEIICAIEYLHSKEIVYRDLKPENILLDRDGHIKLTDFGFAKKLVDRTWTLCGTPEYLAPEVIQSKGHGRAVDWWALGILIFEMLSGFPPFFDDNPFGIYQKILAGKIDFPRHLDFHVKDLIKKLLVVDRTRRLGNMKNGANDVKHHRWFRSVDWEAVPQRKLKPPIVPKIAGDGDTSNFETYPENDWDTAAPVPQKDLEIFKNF
# [9] = molecular target: T5, cAMP-dependent protein kinase catalytic subunit PRKX (Homo sapiens); conditions: at 1 µM
# [10] = molecular target: Rho-associated protein kinase 1 (Homo sapiens) (UniProt Q13464); conditions: at 0.1 µM
# [11] = molecular target: Rho-associated protein kinase 1 (Homo sapiens) (UniProt Q13464); conditions: at 1 µM
# [12] = molecular target: Rho-associated protein kinase 2 (Homo sapiens) (UniProt O75116); conditions: at 0.1 µM
# [13] = molecular target: Rho-associated protein kinase 2 (Homo sapiens) (UniProt O75116); conditions: at 1 µM
# [14] = molecular target: Ribosomal protein S6 kinase alpha-1 (Homo sapiens) (UniProt Q15418); conditions: at 0.1 µM
# [15] = molecular target: Ribosomal protein S6 kinase alpha-1 (Homo sapiens) (UniProt Q15418); conditions: at 1 µM
# [16] = molecular target: Ribosomal protein S6 kinase alpha-3 (Homo sapiens) (UniProt P51812); conditions: at 0.1 µM
# [17] = molecular target: Ribosomal protein S6 kinase alpha-3 (Homo sapiens) (UniProt P51812); conditions: at 1 µM
# [18] = molecular target: Ribosomal protein S6 kinase alpha-2 (Homo sapiens) (UniProt Q15349); conditions: at 0.1 µM
# [19] = molecular target: Ribosomal protein S6 kinase alpha-2 (Homo sapiens) (UniProt Q15349); conditions: at 1 µM
# [20] = molecular target: Ribosomal protein S6 kinase alpha-6 (Homo sapiens) (UniProt Q9UK32); conditions: at 0.1 µM;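 note: reported value is the mean inhibition of RSK4, from the GSK PKIS kinase inhibitor screen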
# Sequence of Ribosomal protein S6 kinase alpha-6 (Homo sapiens) (Q9UK32 whole entry): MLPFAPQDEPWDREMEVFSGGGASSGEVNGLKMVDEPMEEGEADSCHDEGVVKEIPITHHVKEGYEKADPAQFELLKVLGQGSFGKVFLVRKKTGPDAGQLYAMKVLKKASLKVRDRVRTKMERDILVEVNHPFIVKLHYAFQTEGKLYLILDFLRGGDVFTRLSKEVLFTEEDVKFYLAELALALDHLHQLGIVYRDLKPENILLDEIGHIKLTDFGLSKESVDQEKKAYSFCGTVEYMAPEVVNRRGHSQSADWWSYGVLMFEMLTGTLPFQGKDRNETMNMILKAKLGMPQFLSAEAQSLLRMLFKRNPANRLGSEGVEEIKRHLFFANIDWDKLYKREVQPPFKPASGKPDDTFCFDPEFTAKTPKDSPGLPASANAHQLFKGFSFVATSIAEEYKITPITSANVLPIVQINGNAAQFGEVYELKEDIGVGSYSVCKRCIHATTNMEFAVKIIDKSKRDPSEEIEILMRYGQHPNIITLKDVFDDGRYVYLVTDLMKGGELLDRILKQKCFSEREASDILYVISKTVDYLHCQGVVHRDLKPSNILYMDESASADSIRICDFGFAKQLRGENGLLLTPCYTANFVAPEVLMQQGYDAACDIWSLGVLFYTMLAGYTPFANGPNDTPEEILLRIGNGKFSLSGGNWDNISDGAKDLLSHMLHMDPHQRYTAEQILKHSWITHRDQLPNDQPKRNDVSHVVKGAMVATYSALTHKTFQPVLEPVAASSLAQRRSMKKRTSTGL
# Sequence of Ribosomal protein S6 kinase alpha-1 (Homo sapiens) (Q15418 whole entry): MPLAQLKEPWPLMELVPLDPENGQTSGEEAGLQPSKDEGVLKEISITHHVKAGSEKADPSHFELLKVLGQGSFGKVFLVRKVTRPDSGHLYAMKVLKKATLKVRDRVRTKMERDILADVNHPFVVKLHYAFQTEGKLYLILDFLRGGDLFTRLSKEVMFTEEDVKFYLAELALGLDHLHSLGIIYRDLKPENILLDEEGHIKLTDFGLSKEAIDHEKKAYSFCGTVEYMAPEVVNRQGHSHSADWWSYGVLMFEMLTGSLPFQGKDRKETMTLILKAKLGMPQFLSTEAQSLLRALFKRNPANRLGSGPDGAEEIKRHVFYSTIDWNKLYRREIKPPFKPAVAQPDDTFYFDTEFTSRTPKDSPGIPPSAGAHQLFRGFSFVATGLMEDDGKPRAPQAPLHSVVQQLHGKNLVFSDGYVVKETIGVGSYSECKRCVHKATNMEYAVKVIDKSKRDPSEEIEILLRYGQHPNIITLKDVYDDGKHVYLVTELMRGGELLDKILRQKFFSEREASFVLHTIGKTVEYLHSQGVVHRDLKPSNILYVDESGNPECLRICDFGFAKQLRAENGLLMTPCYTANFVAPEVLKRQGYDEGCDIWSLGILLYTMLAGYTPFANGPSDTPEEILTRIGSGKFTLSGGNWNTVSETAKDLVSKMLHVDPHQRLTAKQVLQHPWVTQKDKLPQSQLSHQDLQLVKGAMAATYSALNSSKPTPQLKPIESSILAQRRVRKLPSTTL
# Sequence of Rho-associated protein kinase 2 (Homo sapiens) (O75116 whole entry, looked up): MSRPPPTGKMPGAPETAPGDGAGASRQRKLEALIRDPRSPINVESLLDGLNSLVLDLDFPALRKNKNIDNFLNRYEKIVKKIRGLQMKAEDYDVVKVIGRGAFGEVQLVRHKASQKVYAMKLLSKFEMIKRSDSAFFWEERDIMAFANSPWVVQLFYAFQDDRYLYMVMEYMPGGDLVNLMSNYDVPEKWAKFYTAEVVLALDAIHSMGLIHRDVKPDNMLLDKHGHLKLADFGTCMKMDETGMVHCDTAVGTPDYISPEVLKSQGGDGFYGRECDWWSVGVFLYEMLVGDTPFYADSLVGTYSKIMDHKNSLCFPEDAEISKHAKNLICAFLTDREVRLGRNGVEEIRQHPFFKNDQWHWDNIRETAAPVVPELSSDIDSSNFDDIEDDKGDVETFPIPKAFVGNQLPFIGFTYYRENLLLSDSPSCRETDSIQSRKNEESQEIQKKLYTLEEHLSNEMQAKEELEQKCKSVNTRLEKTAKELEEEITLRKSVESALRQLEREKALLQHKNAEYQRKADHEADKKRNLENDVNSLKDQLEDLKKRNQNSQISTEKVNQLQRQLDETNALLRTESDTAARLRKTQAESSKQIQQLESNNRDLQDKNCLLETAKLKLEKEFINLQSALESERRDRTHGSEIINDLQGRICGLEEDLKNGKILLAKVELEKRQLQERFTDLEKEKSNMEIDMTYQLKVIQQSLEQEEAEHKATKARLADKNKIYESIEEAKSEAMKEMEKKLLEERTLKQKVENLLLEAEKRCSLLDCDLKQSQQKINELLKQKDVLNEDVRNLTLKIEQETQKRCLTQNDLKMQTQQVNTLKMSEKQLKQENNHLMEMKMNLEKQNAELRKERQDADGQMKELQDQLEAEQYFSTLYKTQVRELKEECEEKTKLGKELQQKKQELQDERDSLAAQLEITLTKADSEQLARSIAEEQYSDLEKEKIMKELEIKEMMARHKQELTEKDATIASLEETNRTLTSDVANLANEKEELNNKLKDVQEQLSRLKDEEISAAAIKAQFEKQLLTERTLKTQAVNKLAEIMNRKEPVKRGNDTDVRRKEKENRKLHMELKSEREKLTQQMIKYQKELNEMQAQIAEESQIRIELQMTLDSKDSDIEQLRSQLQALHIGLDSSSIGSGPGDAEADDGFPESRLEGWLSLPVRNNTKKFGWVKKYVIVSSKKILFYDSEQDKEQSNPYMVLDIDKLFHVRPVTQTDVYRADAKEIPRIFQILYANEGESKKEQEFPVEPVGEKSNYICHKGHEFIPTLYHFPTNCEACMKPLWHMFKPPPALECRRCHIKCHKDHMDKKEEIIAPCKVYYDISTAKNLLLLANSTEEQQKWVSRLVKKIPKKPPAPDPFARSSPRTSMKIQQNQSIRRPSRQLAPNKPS
# Sequence of Rho-associated protein kinase 1 (Homo sapiens) (Q13464 2-1354 limits assumed): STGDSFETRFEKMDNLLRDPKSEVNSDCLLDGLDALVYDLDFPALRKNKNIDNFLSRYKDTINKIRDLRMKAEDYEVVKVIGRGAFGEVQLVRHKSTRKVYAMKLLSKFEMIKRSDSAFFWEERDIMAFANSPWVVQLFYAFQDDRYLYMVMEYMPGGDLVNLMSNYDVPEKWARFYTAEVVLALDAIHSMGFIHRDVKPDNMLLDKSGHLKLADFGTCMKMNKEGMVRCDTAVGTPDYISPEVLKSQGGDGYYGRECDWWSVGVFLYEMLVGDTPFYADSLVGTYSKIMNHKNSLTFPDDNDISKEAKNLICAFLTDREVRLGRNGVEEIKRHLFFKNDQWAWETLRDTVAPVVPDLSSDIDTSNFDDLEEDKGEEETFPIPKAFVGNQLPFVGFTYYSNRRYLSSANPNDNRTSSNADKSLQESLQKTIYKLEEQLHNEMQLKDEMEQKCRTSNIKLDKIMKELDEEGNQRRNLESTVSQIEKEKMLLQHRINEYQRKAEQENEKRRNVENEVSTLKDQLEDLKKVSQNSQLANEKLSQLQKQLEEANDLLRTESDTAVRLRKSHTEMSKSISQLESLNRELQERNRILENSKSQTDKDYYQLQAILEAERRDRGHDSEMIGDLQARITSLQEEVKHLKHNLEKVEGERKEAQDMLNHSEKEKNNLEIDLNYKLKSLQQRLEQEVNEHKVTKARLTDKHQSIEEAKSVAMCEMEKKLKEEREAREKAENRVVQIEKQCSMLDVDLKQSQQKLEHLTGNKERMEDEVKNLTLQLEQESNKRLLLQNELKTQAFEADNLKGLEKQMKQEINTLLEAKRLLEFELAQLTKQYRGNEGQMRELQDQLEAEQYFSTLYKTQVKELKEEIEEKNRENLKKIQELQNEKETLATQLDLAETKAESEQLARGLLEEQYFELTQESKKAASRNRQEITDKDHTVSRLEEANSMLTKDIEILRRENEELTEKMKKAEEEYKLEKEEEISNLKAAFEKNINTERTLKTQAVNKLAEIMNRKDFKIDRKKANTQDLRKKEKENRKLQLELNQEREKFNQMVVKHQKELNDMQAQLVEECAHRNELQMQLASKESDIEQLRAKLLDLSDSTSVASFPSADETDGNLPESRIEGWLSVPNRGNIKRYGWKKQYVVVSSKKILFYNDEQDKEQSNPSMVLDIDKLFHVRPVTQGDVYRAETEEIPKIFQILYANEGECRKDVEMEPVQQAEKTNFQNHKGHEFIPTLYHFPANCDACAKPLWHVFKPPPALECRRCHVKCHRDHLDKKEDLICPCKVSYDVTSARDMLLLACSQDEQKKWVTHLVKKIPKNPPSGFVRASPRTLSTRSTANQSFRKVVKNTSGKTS
# Sequence of Ribosomal protein S6 kinase alpha-2 (Homo sapiens) (Q15349 whole entry): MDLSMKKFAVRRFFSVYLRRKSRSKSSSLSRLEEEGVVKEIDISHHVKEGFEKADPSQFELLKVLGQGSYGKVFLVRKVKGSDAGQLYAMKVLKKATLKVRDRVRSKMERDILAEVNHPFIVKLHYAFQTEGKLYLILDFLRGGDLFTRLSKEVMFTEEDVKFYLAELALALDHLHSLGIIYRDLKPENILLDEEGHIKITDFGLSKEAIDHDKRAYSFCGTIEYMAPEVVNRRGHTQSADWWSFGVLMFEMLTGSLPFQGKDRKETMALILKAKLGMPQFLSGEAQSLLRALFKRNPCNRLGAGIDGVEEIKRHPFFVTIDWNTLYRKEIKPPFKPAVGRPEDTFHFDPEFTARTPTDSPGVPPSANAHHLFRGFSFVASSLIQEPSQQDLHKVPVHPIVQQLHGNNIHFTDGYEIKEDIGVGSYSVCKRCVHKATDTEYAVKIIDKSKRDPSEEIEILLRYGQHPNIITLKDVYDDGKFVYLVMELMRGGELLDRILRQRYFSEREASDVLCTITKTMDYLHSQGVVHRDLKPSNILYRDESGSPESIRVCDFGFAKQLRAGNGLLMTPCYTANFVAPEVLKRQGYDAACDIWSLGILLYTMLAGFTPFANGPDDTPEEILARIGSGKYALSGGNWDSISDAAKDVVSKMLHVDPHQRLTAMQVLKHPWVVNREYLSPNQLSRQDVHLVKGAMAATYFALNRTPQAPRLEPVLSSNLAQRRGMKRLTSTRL
SMILES,inhibition [1] [%],inhibition [2] [%],inhibition [3] [%],inhibition [4] [%],inhibition [5] [%],inhibition [6] [%],inhibition [7] [%],inhibition [8] [%],inhibition [9] [%],inhibition [10] [%],inhibition [11] [%],inhibition [12] [%],inhibition [13] [%],inhibition [14] [%],inhibition [15] [%],inhibition [16] [%],inhibition [17] [%],inhibition [18] [%],inhibition [19] [%],inhibition [20] [%]
CCN1CCC(CC(=O)Nc2n[nH]c3nnc(-c4cccc(F)c4F)cc23)CC1,2.99,1.54,2.01,1.07,0.47,1.64,2.03,0.36,0.65,0.26,0.43,1.58,0.93,1.35,2.11,3.2,3.53,1.12,1.83,1.84
NS(=O)(=O)c1ccc(Nc2ncc(-c3ccccc3)o2)cc1,5.55,3.51,5.97,1.9,4.85,2.69,3.98,2.08,2.5,0.63,2.68,4.4,8.55,2.44,6.42,1.17,4.01,2.5,4.37,1.15
Nc1nc(-c2ccc(F)cc2)c(-c2ccc3ncccc3n2)s1,51.9,8.64,41.8,0.69,4.97,2.78,4.3,2.61,3.14,0.86,2.11,4.08,5.66,3.54,7.04,1.7,3.18,1.93,3.03,1.18
CCNC(=O)O[C@H]1CN[C@H](C#Cc2cc3ncnc(Nc4ccc(OCc5cccc(F)c5)c(Cl)c4)c3s2)C1,3.71,2.4,3.78,2.33,3.36,-0.03,2.81,-0.14,-0.33,0.96,1.95,2.86,0.32,1.32,0.05,-0.04,-1.01,1.63,0.86,1.4
COc1ccc2c(-c3ccnc(Nc4cccc(OC(F)(F)F)c4)n3)cnn2n1,5.35,3.53,5.76,2.98,14.2,1.96,7.99,2.02,3.71,1.01,2.92,3.74,8.15,2.26,3.67,1.3,1.1,1.43,2.43,1.53
COC(=O)c1sc(-n2cnc3cc(OC)c(OC)cc32)cc1OCc1ccccc1C(F)(F)F,5.96,4.17,5.73,2.01,4.24,1.58,3.35,-0.14,0.19,0.1,1.93,1.69,1.32,0.68,1.38,0.27,1.3,1.77,4.5,1.2
Nc1nc(-c2cccc(Cl)c2)c(-c2ccc3ncccc3n2)s1,40.1,7.77,33.1,2.8,5.63,1.78,4.96,3.46,5.88,1.58,1.91,4.39,7.84,3.03,9.16,1.82,4.8,3.04,2.74,1.97
Nc1ncc(-c2cccc(S(N)(=O)=O)c2)c2scc(-c3ccc(F)c(Cl)c3)c12,43.8,6.03,33.1,1.07,-0.14,2.34,1.46,1.86,1.14,1.03,1.47,2.98,2.92,2.93,6.15,2.5,2.98,3.17,2.68,2.34
Clc1ccc(-c2nn3ncccc3c2-c2ccnc(Nc3ccccc3)n2)cc1,2.67,1.78,4.14,3.3,5.54,1.46,3.41,2.16,2.02,2.28,4.03,2.19,3.84,1.56,2.48,0.47,1.89,0.49,1.37,0.64
